Laboratory results from PubChem BioAssay (NCATS).
“And” between values parts separate entries of the source, which are not always exact repeats. Equal values may be shown once. Results filed as inconclusive are left out. The source made the active and inactive calls. Unless noted, calls follow the shape of the full dose curve.

Key:
[1] = target: Estrogen receptor (Homo sapiens) (UniProt P03372); experiment: qHTS assay for small molecule antagonists of estrogen receptor alpha signaling (AID 588513; active = well fitted curve in the direction sought with a large enough effect in the signal ratio, with a control signal flat, not every such curve was filed as active; the % refers to the signal ratio; also: % is scaled to controls: 0 for no effect and ±100 for the full control effect)
Procedure, shortened: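 Fluorescence from CCF4 substrate after 2 h at room temperature gave reporter activity; cells had been exposed to compound and 0.5nM 17-beta-estradiol for 18 h at 37 C. Hill-equation fitting yielded IC50 and maximal response.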

[2] = target: Estrogen receptor (Homo sapiens) (UniProt P03372); experiment: qHTS assay for small molecule agonists of estrogen receptor alpha signaling (AID 588514);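 also: 0% = vehicle only and 100% = reference agonist; nearly all actives have a fitted effect of over 70% in size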
Procedure, shortened: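 Read-out: CCF4 fluorescence from a beta-lactamase reporter in ER-alpha-UAS-bla HEK 293 cells after 18 hrs of compound exposure at 37 C. Normalized to 20 nM 17-beta-estradiol (100%) and DMSO (0%).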

[3] = target: Peroxisome proliferator-activated receptor gamma (Homo sapiens) (UniProt P37231); experiment: qHTS assay for small molecule agonists of peroxisome proliferator-activated receptor gamma signaling (AID 588536; active = well fitted curve in the direction sought with a large enough effect in the signal ratio, with a control signal flat, not every such curve was filed as active; the % refers to the signal ratio;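 also: 0% = DMSO basal wells and 100% = rosiglitazone at 2 µM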)
Procedure, shortened: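 Cells were plated and held 6–6.5 h at 37 C, then compounds were added as a titration series. After a further 16 h, CCF4 dye was loaded for 2 h at room temperature and emission at 460/530 nm recorded.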

[4] = target: Peroxisome proliferator-activated receptor gamma (Homo sapiens) (UniProt P37231); experiment: qHTS assay for small molecule antagonists of peroxisome proliferator-activated receptor gamma signaling (AID 588537; active = well fitted inhibition curve with a large enough effect in the signal ratio, with a control signal flat, not every such curve was filed as active; the % refers to the signal ratio;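 also: reporter cells co-stimulated with 50 nM rosiglitazone agonist during compound treatment; % of control where 0% means no effect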)
Procedure, shortened: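 Read-out: CCF4 fluorescence (ex 405, em 460/530 nm) after 2 h at RT. Cells were HEK293 carrying a UAS-bla reporter and treated 16 h at 37 C with compound plus rosiglitazone (50 nM final). Normalized to rosiglitazone and DMSO.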

[5] = target: Vitamin D3 receptor (Homo sapiens) (UniProt P11473); experiment: qHTS assay for small molecule antagonists of vitamin D receptor signaling (AID 588541);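 also: receptor activated by calcitriol during compound treatment; series mostly up to about 77 µM; % is scaled to controls: 0 for no effect and ±100 for the full control effect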
Procedure, shortened: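 VDR-UAS-bla HEK293T cells in 2% charcoal-stripped FBS were stimulated with 1-alpha,25-dihydroxyvitamin D3 (3 nM final) plus compound for 16 h at 37 C. The beta-lactamase CCF4 readout was normalized to 50 nM agonist and DMSO, and Hill fits gave IC50.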

[6] = qHTS assay for small molecule agonists of retinoid X receptor alpha signaling (AID 588544); settings: HEK293T RXRa-UAS-bla, beta-lactamase reporter, 18 h; 530 nm emission; also: potency is read from the fitted curve at half-maximal effect;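 as to activation: 0% = DMSO basal wells and 100% = reference agonist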
[7] = target: Retinoic acid receptor RXR-alpha (Homo sapiens) (UniProt P19793); experiment: as above
[8] = target: Thyroid hormone receptor beta (Homo sapiens) (UniProt P10828); experiment: qHTS assay for small molecule agonists of thyroid hormone receptor beta signaling (AID 588545);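 also: 0% = DMSO only and 100% = 10 nM T3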
Procedure, shortened: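 Beta-lactamase reporter activity under TR response element control is measured in HEK 293 cells after 18 hrs compound exposure. Signal is ratiometric CCF4 fluorescence, 460/530 nm.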

[9] = qHTS assay for small molecule antagonists of retinoid X receptor alpha signaling (AID 588546; active = well fitted inhibition curve with a large enough effect in the signal ratio, with a control signal flat, not every such curve was filed as active; the % refers to the signal ratio;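 also: cells stimulated with 9-cis-retinoic acid as agonist; % is scaled to controls: 0 for no effect and ±100 for the full control effect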); settings: HEK293T RXRa-UAS-bla, beta-lactamase ratio, antagonist mode; measured here: W530 green channel, cytotoxicity proxy
Procedure, shortened: (§1)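 Beta-lactamase reporter inhibition, read as CCF4 fluorescence ratio (ex 405, em 460/530 nm) after 2 h at RT. HEK293T UAS-bla cells, 2500/well, were stimulated with 9-cis-RA at 500 or 100 nM final alongside test compound for 18 h at 37 C.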

[10] = target: Retinoic acid receptor RXR-alpha (Homo sapiens) (UniProt P19793); experiment: as above; settings: HEK293T RXRa-UAS-bla, beta-lactamase ratio, antagonist mode
Procedure, shortened: as §1

[11] = qHTS assay for small molecule activators of the p53 signaling pathway (AID 651743; active = well fitted activation curve with a large enough effect in the signal ratio, not every such curve was filed as active; the % refers to the signal ratio; also: series mostly up to about 92 µM; % of control where 0% means no effect); settings: HCT-116 p53RE-bla, beta-lactamase FRET ratio, 16 h; activation: stronger effect = higher value
Procedure, shortened: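 Reporter: beta-lactamase driven by p53 response elements, stably integrated in HCT-116 cells. Cells seeded at 4,000/well, 5 h preincubation, compound (DMSO) 16 h at 37 C; B/G FRET substrate 2 h RT; fluorescence intensity read.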

[12] = qHTS assay for environmental chemicals that activate the Aryl hydrocarbon Receptor (AhR) signaling pathway (AID 651777; active = well fitted curve in the direction sought with a large enough effect; an effect the other way counts as inactive or inconclusive; also: % of control where 0% means no effect; nearly all actives have a fitted effect of over 15% in size); settings: 1A2-DRE human hepatoma cells, luciferase, 24 h; activation: stronger effect = higher value
Procedure, shortened: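 Human hepatoma 1A2-DRE cells, stably carrying a dioxin response element and CYP1A2 promoter driving luciferase, were exposed to compounds for 24 hr at 37 C and 5% CO2. Luciferase signal was then read after 30 min One-Glo at room temperature.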

[13] = target: Peroxisome proliferator-activated receptor alpha (Homo sapiens) (UniProt Q07869); experiment: qHTS assay for small molecule agonists of the peroxisome proliferator-activated receptor alpha (PPARalpha) signaling pathway (AID 651778; active = well fitted curve in the direction sought with a large enough effect; an effect the other way counts as inactive or inconclusive; also: % of control where 0% means no effect); settings: PathHunter PPARalpha complementation, chemiluminescence, 6 h; max response: stronger effect = higher value
Procedure, shortened: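 Enzyme-fragment complementation assay in which ligand-bound PPARalpha translocates and forms an active enzyme that generates chemiluminescence. Cells were plated overnight, exposed to compound for 6 hr at 37 C, and then given detection reagent for 60 min at room temperature.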

[14] = qHTS assay for small molecule agonists of the antioxidant response element (ARE) signaling pathway measured by Nrf2-dependant transcriptional activity - cell viability counter screen (AID 720653; active = well fitted curve in the direction sought with a large enough effect in the repeat runs; an effect the other way counts as inactive or inconclusive; also: % is scaled to controls: 0 for no effect and ±100 for the full control effect); settings: ARE-bla HepG2 viability, CellTiter-Glo ATP luminescence, 16 h; max response: stronger effect = lower value
Procedure, shortened: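 ARE-bla HepG2 cells treated with compounds for 16 h at 37C; this counter screen measures viability as intracellular ATP by CellTiter-Glo luminescence after 30 min at room temperature.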

[15] = qHTS assay for cell viability of HEK293 cells (AID 743288; active = well fitted curve in the direction sought with a large enough effect; an effect the other way counts as inactive or inconclusive; also: % is scaled to controls: 0 for no effect and ±100 for the full control effect; nearly all actives have a fitted effect of over 50% in size); settings: ATP luminescence (CellTiter-Glo), 18 h; max response: stronger effect = lower value
Procedure, shortened: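 Viable-cell counts were inferred from luciferase-based ATP content in HEK293 cells seeded at 2,000/well, pre-incubated ≥5 h, then dosed with DMSO-solubilised compounds for 18 h at 37 C.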

[16] = qHTS assay for cell viability of the p53RE-bla HCT-116 cell line (AID 743292; active = well fitted curve in the direction sought with a large enough effect; an effect the other way counts as inactive or inconclusive; also: % is scaled to controls: 0 for no effect and ±100 for the full control effect; nearly all actives have a fitted effect of over 55% in size)
Procedure, shortened: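 CellSensor p53RE-bla HCT-116 cells, 4,000/well, preincubated 5 h at 37 C, then exposed to compounds in DMSO for 16 h at 37 C. Viability read as CellTiter-Glo luminescence (intracellular ATP) after 30 min at room temperature.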

[17] = target: Nuclear receptor subfamily 1 group I member 2 (Rattus norvegicus) (UniProt Q9R1A7); experiment: qHTS assay for small molecule activators of the rat pregnane X receptor (rPXR) signaling pathway (AID 651751; call rule not given here; also: 0% is about no effect); settings: rPXR reporter cells, luciferase (One-Glo), 24 h
[18] = target: Glucocorticoid receptor (Homo sapiens) (UniProt P04150); experiment: qHTS assay for small molecule antagonists of glucocorticoid receptor signaling (AID 588533; active = well fitted inhibition curve with a large enough effect in the signal ratio, with a control signal flat, not every such curve was filed as active; the % refers to the signal ratio; also: % is scaled to controls: 0 for no effect and ±100 for the full control effect)
Procedure, shortened: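 Antagonist-mode qHTS: compound titrations added to GRE-bla HeLa cells, then dexamethasone 2 nM final; 18 h, 37 C. CCF4 FRET fluorescence normalized to dexamethasone and DMSO; IC50 from Hill fit.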

[19] = target: Peroxisome proliferator-activated receptor delta (Homo sapiens) (UniProt Q03181); experiment: qHTS assay for small molecule agonists of peroxisome proliferator-activated receptor delta signaling (AID 588534);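 also: 0% = DMSO basal wells and 100% = positive control agonist at 10 µM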
Procedure, shortened: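 Titration series tested in agonist mode on beta-lactamase reporter cells; 18 hrs at 37 C after a 5 hr pre-incubation. Readout: CCF4 fluorescence, 2 hrs RT. Hill equation gives EC50 and maximal response.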

[20] = qHTS assay for small molecule agonists of the antioxidant response element (ARE) signaling pathway measured by Nrf2-dependant transcriptional activity (AID 720636; active = well fitted curve in the direction sought with a large enough effect in the repeat runs; an effect the other way counts as inactive or inconclusive; also: % of control where 0% means no effect)
Procedure, shortened: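 ARE-luc HepG2 cells carrying an Nrf2-responsive luciferase reporter were plated in medium with 1% dialyzed FBS, left 6 hr at 37 C to attach, then exposed to compound for 16 hr. Luciferase luminescence was read after ONE-Glo addition.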

Thyroid hormone receptor beta (Homo sapiens), sequence (P10828 whole entry, looked up): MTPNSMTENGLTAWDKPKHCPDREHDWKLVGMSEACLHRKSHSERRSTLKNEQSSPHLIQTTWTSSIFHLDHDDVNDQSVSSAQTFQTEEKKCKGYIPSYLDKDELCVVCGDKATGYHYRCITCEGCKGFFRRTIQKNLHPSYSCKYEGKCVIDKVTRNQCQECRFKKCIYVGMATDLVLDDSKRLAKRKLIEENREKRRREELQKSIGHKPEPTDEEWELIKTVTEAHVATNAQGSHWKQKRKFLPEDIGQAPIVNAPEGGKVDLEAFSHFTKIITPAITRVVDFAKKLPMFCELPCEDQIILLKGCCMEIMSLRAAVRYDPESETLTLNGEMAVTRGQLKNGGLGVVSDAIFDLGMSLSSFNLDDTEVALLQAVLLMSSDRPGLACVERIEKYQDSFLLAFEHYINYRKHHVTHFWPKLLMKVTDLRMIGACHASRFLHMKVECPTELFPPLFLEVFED
Peroxisome proliferator-activated receptor gamma (Homo sapiens), sequence (P37231 whole entry, looked up): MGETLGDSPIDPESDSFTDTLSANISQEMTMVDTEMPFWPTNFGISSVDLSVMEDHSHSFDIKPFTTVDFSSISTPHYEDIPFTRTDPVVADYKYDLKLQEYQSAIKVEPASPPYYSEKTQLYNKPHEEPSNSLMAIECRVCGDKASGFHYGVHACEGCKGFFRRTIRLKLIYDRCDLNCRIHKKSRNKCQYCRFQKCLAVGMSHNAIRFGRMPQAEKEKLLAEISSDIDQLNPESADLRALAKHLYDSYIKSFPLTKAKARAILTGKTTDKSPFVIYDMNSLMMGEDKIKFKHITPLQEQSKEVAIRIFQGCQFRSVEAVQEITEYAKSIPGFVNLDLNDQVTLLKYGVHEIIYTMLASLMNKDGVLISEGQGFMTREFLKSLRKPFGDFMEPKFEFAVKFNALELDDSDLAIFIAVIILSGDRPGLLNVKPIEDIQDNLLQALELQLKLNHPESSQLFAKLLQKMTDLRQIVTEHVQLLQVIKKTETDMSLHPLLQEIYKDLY
Glucocorticoid receptor (Homo sapiens), sequence (P04150 whole entry, looked up): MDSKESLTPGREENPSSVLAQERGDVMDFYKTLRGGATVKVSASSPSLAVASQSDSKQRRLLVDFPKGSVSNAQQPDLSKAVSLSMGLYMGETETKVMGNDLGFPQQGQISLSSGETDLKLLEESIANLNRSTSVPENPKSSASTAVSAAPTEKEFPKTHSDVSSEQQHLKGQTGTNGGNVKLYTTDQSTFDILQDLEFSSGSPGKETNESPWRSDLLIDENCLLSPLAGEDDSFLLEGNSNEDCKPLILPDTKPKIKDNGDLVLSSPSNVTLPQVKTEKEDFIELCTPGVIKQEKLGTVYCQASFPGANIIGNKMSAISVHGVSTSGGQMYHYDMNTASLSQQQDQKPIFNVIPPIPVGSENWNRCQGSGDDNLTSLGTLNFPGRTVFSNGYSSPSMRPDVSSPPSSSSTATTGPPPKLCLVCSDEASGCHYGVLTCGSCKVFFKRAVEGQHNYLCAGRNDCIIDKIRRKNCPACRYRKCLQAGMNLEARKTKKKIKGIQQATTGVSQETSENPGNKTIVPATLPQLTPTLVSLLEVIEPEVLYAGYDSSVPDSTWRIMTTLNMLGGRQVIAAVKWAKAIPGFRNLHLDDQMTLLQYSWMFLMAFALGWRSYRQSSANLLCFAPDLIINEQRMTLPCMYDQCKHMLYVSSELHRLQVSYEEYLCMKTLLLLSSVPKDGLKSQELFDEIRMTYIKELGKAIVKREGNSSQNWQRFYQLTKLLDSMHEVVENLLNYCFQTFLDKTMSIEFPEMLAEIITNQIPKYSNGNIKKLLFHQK
Estrogen receptor (Homo sapiens), sequence (P03372 whole entry, looked up): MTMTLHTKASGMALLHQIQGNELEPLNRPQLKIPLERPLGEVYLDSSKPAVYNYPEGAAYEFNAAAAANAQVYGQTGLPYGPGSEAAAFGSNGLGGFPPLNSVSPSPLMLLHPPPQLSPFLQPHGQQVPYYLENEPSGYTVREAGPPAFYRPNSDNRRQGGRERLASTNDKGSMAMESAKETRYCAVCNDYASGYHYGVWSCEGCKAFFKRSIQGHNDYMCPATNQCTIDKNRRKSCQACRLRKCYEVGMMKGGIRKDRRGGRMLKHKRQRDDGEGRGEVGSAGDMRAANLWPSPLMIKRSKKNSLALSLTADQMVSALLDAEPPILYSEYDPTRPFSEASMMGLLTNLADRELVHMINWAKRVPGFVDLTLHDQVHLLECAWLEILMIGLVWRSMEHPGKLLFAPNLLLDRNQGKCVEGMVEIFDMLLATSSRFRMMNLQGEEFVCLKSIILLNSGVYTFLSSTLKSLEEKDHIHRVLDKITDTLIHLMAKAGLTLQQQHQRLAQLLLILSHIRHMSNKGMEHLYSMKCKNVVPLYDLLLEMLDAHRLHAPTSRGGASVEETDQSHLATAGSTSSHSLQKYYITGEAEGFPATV
Nuclear receptor subfamily 1 group I member 2 (Rattus norvegicus), sequence (Q9R1A7 whole entry, looked up): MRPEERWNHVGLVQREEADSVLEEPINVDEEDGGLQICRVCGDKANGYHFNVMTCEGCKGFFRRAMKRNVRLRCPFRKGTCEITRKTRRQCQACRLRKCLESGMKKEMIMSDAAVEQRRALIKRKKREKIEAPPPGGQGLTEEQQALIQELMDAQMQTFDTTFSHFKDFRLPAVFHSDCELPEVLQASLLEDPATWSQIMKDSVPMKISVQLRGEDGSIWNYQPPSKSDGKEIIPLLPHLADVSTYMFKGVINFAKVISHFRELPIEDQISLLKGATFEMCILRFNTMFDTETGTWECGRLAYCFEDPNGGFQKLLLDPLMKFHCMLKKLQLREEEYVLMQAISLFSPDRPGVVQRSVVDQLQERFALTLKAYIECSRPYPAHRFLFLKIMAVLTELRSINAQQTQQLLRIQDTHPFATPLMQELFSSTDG
Peroxisome proliferator-activated receptor alpha (Homo sapiens), sequence (Q07869 whole entry, looked up, the tested form may be a part): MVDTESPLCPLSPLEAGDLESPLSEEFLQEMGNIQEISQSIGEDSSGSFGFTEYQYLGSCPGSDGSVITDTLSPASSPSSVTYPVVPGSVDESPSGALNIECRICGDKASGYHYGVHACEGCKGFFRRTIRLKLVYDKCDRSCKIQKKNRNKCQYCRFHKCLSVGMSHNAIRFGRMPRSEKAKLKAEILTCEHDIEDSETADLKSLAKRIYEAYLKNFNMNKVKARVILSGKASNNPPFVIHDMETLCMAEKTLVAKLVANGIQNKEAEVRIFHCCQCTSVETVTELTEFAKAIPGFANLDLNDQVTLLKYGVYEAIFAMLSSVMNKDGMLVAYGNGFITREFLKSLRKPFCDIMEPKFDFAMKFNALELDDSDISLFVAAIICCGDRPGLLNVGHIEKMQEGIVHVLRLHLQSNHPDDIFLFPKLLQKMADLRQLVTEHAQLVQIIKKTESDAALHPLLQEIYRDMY
Peroxisome proliferator-activated receptor delta (Homo sapiens), sequence (Q03181 whole entry, looked up): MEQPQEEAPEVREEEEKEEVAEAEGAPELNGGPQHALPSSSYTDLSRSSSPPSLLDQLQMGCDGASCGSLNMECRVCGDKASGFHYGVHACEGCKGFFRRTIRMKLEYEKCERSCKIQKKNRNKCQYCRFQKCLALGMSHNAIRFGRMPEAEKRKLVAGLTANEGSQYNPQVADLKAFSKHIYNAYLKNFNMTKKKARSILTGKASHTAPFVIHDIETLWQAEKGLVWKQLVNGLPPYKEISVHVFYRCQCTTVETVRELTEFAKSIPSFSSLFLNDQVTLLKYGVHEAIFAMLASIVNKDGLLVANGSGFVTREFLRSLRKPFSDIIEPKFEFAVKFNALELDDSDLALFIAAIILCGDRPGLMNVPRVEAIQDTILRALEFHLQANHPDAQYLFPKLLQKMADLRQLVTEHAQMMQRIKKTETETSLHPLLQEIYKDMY
Vitamin D3 receptor (Homo sapiens), sequence (P11473 whole entry, looked up): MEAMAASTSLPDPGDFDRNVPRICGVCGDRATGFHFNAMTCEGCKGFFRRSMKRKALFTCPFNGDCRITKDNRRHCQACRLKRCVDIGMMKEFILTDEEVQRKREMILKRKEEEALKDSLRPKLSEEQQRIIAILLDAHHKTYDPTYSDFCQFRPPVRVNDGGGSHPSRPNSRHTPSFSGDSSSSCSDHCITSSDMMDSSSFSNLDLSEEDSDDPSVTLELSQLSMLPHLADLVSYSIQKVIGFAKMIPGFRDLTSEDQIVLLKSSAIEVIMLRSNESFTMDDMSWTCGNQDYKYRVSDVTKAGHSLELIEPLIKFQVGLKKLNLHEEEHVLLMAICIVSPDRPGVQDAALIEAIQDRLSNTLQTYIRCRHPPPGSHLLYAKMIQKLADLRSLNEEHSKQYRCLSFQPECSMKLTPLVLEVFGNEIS
Retinoic acid receptor RXR-alpha (Homo sapiens), sequence (P19793 whole entry, looked up): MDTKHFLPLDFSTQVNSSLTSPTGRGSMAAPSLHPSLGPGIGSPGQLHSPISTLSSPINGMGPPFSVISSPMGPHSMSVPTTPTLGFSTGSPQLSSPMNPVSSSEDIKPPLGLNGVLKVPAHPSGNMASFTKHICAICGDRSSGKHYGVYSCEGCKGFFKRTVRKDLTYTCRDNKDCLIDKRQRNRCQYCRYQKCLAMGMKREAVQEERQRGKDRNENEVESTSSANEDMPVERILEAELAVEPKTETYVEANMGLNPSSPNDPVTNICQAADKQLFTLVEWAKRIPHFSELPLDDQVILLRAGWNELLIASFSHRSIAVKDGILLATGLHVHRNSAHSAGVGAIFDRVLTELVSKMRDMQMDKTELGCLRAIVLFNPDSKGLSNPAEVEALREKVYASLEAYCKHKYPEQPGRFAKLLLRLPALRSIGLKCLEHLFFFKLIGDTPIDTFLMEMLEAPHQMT

CCOP(=O)(OCC)SCCSCC
active: Potency [7] 44.7 µM
-10.7%: max response [6]
-5.85%: max response [9]
inactive: Potency [1] | Potency [2] | Potency [3] | Potency [4] | Potency [5] | Potency [8] | max response [10] 3.44% | activation [11] 1.72% | activation [12] 1.43% | max response [13] -1.58% | max response [14] 12.9% | max response [15] -2.44% | Potency [16] | max response [17] 3.51%

Brc1c(Br)c(Br)c(Br)c(Br)c1Br
inactive: Potency [1] | Potency [2] | Potency [18] | outcome [19] | Potency [3] | Potency [4] | Potency [7] | Potency [8] | max response [10] 0.275% | activation [11] 2.23% | activation [12] 2.18% | max response [13] -0.494% | Potency [20] | max response [14] 3.38% | max response [15] -0.224% | Potency [16] | max response [17] 0.884%
-7.75%: max response [6]
-6.9%: max response [9]

COc1nc(C)nc(NC(=O)NS(=O)(=O)c2ccccc2Cl)n1
-7.69%: max response [6]
-9.33%: max response [9]
inactive: Potency [1] | Potency [2] | Potency [18] | Potency [3] | Potency [4] | Potency [5] | Potency [7] | Potency [8] | max response [10] -1.72% | activation [11] -1.02% | activation [12] 1.34% | max response [13] -1.56% | Potency [20] | max response [14] -0.816% | max response [15] -13% | Potency [16] | max response [17] -1.17%

CCN(CC)c1nc(C)cc(OP(=S)(OC)OC)n1
26.8%: max response [6]
inactive: Potency [1] | Potency [2] | Potency [18] | outcome [19] | Potency [3] | Potency [4] | Potency [5] | Potency [7] | Potency [8] | activation [11] 1.41% | activation [12] 1.48% | max response [13] 3.1% | Potency [20] | max response [15] -11.6% | Potency [16] | max response [17] -1.67%

COc1nc(C)nc(NC(=O)NS(=O)(=O)c2ccccc2CCC(F)(F)F)n1
-27.4%: max response [6]
inactive: Potency [1] | Potency [18] | Potency [3] | Potency [4] | Potency [5] | Potency [7] | Potency [8] | max response [10] -8.68% | activation [11] 1.94% | activation [12] 0.656% | max response [13] -1.05% | Potency [20] | max response [14] 3.55% | Potency [16] | max response [17] 1.14%
-4.25%: max response [9]

O=C(O)c1nc(Cl)ccc1Cl
inactive: Potency [1] | Potency [2] | Potency [18] | Potency [7] | Potency [8] | max response [10] -18.6% and -6.7% | activation [11] 3.37% | max response [13] -1.62% and -4.61% | Potency [20] | max response [14] -0.246% and 14% | max response [15] -0.844% and 6.6% | Potency [16] | max response [17] 3.48% and 10.3%
-5.13% and -14.7%: max response [9]
15.6% and -18.9%: max response [6]

CC(C)C(=O)OCC(C)(C)C(OC(=O)C(C)C)C(C)C (centres undefined)
-9.99%: max response [6]
-5.68%: max response [9]
inactive: Potency [1] | Potency [2] | Potency [18] | outcome [19] | Potency [3] | Potency [4] | Potency [5] | Potency [7] | Potency [8] | max response [10] -12.8% | activation [11] -0.206% | activation [12] 1.77% | max response [13] -1.27% | max response [14] -12.6% | max response [15] -13% | Potency [16] | max response [17] 2.02%

Cc1cc(C)nc(NC(=O)NS(=O)(=O)c2ccccc2C(=O)OC2COC2)n1
inactive: Potency [1] | outcome [19] | Potency [3] | Potency [4] | Potency [5] | Potency [7] | Potency [8] | activation [12] -0.244% | max response [13] -2.96% | Potency [20] | max response [14] 18% | max response [15] 8.1% | max response [17] -3.04%

CC(C)(C)C(=O)[C@H](Oc1ccc(Cl)cc1)n1cncn1
21.3%: max response [6]
inactive: Potency [1] | Potency [2] | Potency [18] | Potency [3] | Potency [4] | Potency [5] | Potency [7] | Potency [8] | max response [10] -22% | activation [11] -5.19% | activation [12] 3.75% | max response [13] -2.36% | Potency [20] | max response [14] -6.65% | Potency [16]
20.1%: max response [9]

CC(C)(C)C(=O)[C@@H](Oc1ccc(Cl)cc1)n1cncn1
9.03%: max response [6]
inactive: Potency [1] | Potency [2] | Potency [18] | outcome [19] | Potency [3] | Potency [4] | Potency [7] | Potency [8] | max response [10] 9.68% | activation [11] 0.216% | activation [12] 5.12% | max response [13] -2.73% | Potency [20] | max response [14] 0.855% | max response [15] -4.89% | Potency [16]
-6.66%: max response [9]

Nc1nc(N)nc(Cl)n1
-6.94% and -9.26% and -7.48%: max response [9]
-8.55% and -12.5% and -6.12%: max response [6]
inactive: Potency [1] | Potency [2] | Potency [18] | Potency [3] | Potency [4] | Potency [7] | Potency [8] | max response [10] -8.75% and -3.8% and 6.06% | activation [11] 14% and -1.73% | activation [12] 0.466% and 6.68% and -2.27% | max response [13] 0.345% and 0.412% and -1.56% | Potency [20] | max response [14] -27.2% and -2.73% and -17.4% | max response [15] -6.86% and -11.8% and -2.3% | Potency [16] | max response [17] 0.0938% and 1.1% and -0.658%
